Rows were chosen to be rich in hits. Some 6.5% of all compounds tested hit in one or more screens of this group.
Vaccinia mCherry: vaccinia inhibition (mCherry reporter); Vaccinia virus mCherry reporter infection, fluorescence; Potency, µM (doses to about 36.5 µM), actives largely listed as inhibitors; actives 0.63% (n = 310,000); AID 720579; calls by dose curve; tested in A549 cells; note: nearly all actives have a fitted effect of over 35% in size
LASV entry inh: blocks Lassa virus binding to or entry into cells; Lassa virus pseudotype entry inhibition, cell reporter; Potency, µM (titrated, usually from 37.9 µM), actives largely listed as inhibitors; actives 1.2% (n = 300,000); AID 540256; calls by dose curve; tested in HEK293 cells; note: nearly all actives have a fitted effect of over 50% in size
Vaccinia Venus: vaccinia inhibition (Venus reporter); Vaccinia virus Venus reporter expression, fluorescence; Potency, µM (top dose mostly 36.5 µM), usual class: inhibitors; actives 0.46% (n = 330,000); AID 720580; calls by dose curve; tested in A549 cells; note: nearly all actives have a fitted effect of over 30% in size
FMDV antiviral: blocks foot and mouth disease virus; FMDV antiviral cell-based qHTS; Potency, µM (doses to about 57.9 µM), hits mostly inhibitors; actives 1.2% (n = 410,000); AID 1159524; calls by dose curve; tested in HEK293T cells; note: read-out not given here; nearly all actives have a fitted effect of over 45% in size
Marburg entry inh: Marburg virus entry inhibition; Marburg virus pseudotyped entry inhibition, cell reporter; Potency, µM (titrated, usually from 37.8 µM), most hits filed as inhibitors; actives 1.8% (n = 300,000); calls by dose curve; tested in HEK293 cells
HCMV inh: inhibitors of human cytomegalovirus; HFF cells, HCMV-luciferase reporter, 72 h; active compounds read low; activity change, negative = inhibition, % at 57.5 µM; actives 4.5% (n = 410,000); in the data active = activity change below about -60%; inconclusive = no clear call, values can overlap the other calls; inactive = above about -39%
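Human foreskin fibroblasts infected with luciferase-reporter HCMV at MOI 1 PFU/cell, compounds at two doses. Luciferase measured 72 h post infection; normalized to buffer-only basal and Salinomycin (10uM) controls.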
Of the large screens only hits and unclear results are named; the others gave an inactive call; ! = a repeat was not active.

COC(=O)Cc1ccc2sc(-c3ccccc3)nc2c1	LASV entry inh inconclusive, Marburg entry inh 8.2µM
CCOC(=O)c1nn(-c2ccc(C)cc2)c(=O)cc1OCC(=O)Nc1cccc(C)c1	Marburg entry inh inconclusive
CCCOc1ccc(C(=O)NCCN2CCOCC2)cc1	none
CCNC(=O)C1CCN(S(=O)(=O)c2ccc3c(c2)CCCN3C(C)=O)CC1	none (no result: Marburg entry inh)
CC(C)NC(=O)C1CCN(C(=O)c2cc3sccc3n2Cc2ccc(Cl)cc2)CC1	FMDV antiviral 16µM, Marburg entry inh inconclusive (no result: LASV entry inh, HCMV inh)
COC1C(O)C(C)OC(OC2CCC3(C)C(CCC4C3C(O)CC3(C)C(C5=CC(=O)OC5)CCC43O)C2)C1O (stereo not given)	Vaccinia mCherry 0.251µM, LASV entry inh inconclusive, Vaccinia Venus 0.355µM, Marburg entry inh inconclusive, HCMV inh -99.5
Cc1cc(Nc2ccccc2O)nc(C)n1	none
COc1cccc2c(N/N=C/c3ccccc3)cc(C)nc12	none (no result: Vaccinia mCherry, LASV entry inh, Vaccinia Venus, Marburg entry inh)
Cc1ccc(N(C(=O)c2snc(C(N)=O)c2N)C(C(=O)NCCC(C)C)c2ccco2)cc1 (stereo not given)	HCMV inh -63.1 (no result: Vaccinia mCherry, LASV entry inh, Vaccinia Venus, Marburg entry inh)
COCCCN=C1NN=C(c2cc(C)n(-c3ccccc3)c2C)CS1	Vaccinia mCherry inconclusive
CCOC(=O)C1(Cc2cccc(OC)c2)CCN(C/C=C/c2ccc(OC)cc2)CC1	LASV entry inh inconclusive, FMDV antiviral 14µM, Marburg entry inh inconclusive, HCMV inh inconclusive
Cc1ccc(Cl)cc1NC(=O)C(=O)NCC(c1cccnc1)N1CCc2ccccc21 (stereo not given)	FMDV antiviral inconclusive (no result: Marburg entry inh)
CN1CCC(N(C)c2nc(-c3ccc([N+](=O)[O-])cc3)nc3ccccc23)CC1	Vaccinia mCherry inconclusive, LASV entry inh inconclusive, Vaccinia Venus 10µM, Marburg entry inh 11.2µM
CN(C)c1ccc(/C=N/NC(=O)c2ccc3c(c2)OCO3)cc1	HCMV inh -66 (no result: Vaccinia mCherry, LASV entry inh, Vaccinia Venus, Marburg entry inh)
CC(NC(c1ccccc1)c1ccccc1)C(=O)N1CCCc2ccccc21 (stereo not given)	LASV entry inh inconclusive, Vaccinia Venus inconclusive, FMDV antiviral inconclusive
COc1cc([C@@H](NC(=O)C(F)(F)F)C2CCCCC=C2c2ccccc2)cc(OC)c1OC (stereo not given in full)	none (no result: Vaccinia mCherry, Vaccinia Venus, FMDV antiviral, HCMV inh)
COc1c(Cl)cc(-c2noc(C)c2C(=O)NCc2ccccc2)cc1Cl	HCMV inh -68 (no result: LASV entry inh)
CCc1ccc(NC(=O)c2ccc3[nH]c(C)c(C)c3c2)cc1	none (no result: Marburg entry inh)
Cc1nn(-c2cc(N3CCCCCC3)ccc2[N+](=O)[O-])c(=O)c2ccccc12	LASV entry inh inconclusive (no result: Vaccinia mCherry, Vaccinia Venus)
COc1cccc(-c2ccnc(-n3ncc(C(=O)NCC4(N5CCCCC5)CCCC4)c3C)n2)c1	none (no result: LASV entry inh, Marburg entry inh, HCMV inh)
O=C(CCCCn1c(=O)[nH]c2ccsc2c1=O)N1CCN(c2cccc(Cl)c2)CC1	Vaccinia mCherry inconclusive, LASV entry inh inconclusive, FMDV antiviral inconclusive, HCMV inh -69
Cc1cnc([N+](=O)[O-])n1CCOC(=O)NC(=O)c1ccc(C(F)(F)F)cc1	none
O=C(Cc1ccccc1)NCC(=O)OCC(=O)c1ccc2ccccc2c1	none (no result: LASV entry inh, FMDV antiviral, Marburg entry inh, HCMV inh)
C=CCn1c(=O)[nH]c2cc(C(=O)N3CCN(c4cccc(Cl)c4)CC3)ccc2c1=O	Vaccinia mCherry inconclusive, FMDV antiviral 28µM, Marburg entry inh inconclusive
C[C@H]1CN(S(=O)(=O)C(C)(C)C)[C@H](CCO)/C1=C\CCO	none (no result: Vaccinia mCherry, LASV entry inh, Vaccinia Venus, FMDV antiviral, Marburg entry inh)
N#Cc1cc([N+](=O)[O-])c2sc(C(N)=O)[n+]([O-])c2c1	LASV entry inh inconclusive (no result: Vaccinia mCherry, Vaccinia Venus, FMDV antiviral, HCMV inh)
Cc1nn2cc(-c3cccc(Cl)c3)cnc2c1Br	Vaccinia mCherry inconclusive, Vaccinia Venus inconclusive, Marburg entry inh inconclusive
Cc1cccn2c(CNCC3OCCc4ccccc43)c(C(=O)N3CCCCC3)nc12 (stereo not given)	Marburg entry inh 10µM, HCMV inh inconclusive
Cc1ccccc1CN1CCN(CC(=O)NCc2ccccc2Cl)C1=O	none (no result: Marburg entry inh)
O=C1NC(=O)N(c2ccccc2)C(=O)/C1=C/C=C/c1ccco1	FMDV antiviral inconclusive, HCMV inh -100 (no result: Vaccinia mCherry, LASV entry inh, Vaccinia Venus, Marburg entry inh)
CCCCC[C@@H](C)N1C[C@H](COCc2ccccc2)Oc2cc(N3CC[C@@H](N(C)C)C3)ccc2S1(=O)=O	HCMV inh -102 (no result: LASV entry inh, Marburg entry inh)
Cc1nc(C(F)(F)F)c(C(=O)N/N=C(\N)c2ccccn2)s1	Vaccinia mCherry 2.5µM, LASV entry inh inconclusive, Vaccinia Venus inconclusive, Marburg entry inh inconclusive
CCc1ccc(Nc2cc(C)nc3nc(Cc4ccc(Cl)cc4)nn23)cc1	Vaccinia mCherry inconclusive, LASV entry inh inconclusive, Vaccinia Venus inconclusive, FMDV antiviral inconclusive, Marburg entry inh inconclusive, HCMV inh -92
CC(C)(C)c1cc(C(=O)NNc2cccc(Cl)c2)n(Cc2ccccc2)n1	LASV entry inh inconclusive, Marburg entry inh 11.2µM, HCMV inh -73.0
O=C(Nc1nnc(C2CC2)o1)c1ccc(S(=O)(=O)N2CCCCC2)cc1	Vaccinia mCherry inconclusive, HCMV inh -61
COC(=O)C1=C(C)N(C)C(=NCc2cc(OC)c(OC)c(OC)c2)NC1c1cccc(Cl)c1 (stereo not given)	none (no result: Vaccinia mCherry, LASV entry inh, Vaccinia Venus, FMDV antiviral, Marburg entry inh)
Oc1cccc(Nc2cc3[nH]c(-c4ccccc4)cc3cn2)c1	HCMV inh -87 (no result: Vaccinia mCherry, LASV entry inh, Vaccinia Venus, FMDV antiviral, Marburg entry inh)
CCOc1ccc(C(=O)Nc2nc3ccccc3[nH]2)cc1OCC	Vaccinia mCherry inconclusive, FMDV antiviral inconclusive, Marburg entry inh 11.2µM, HCMV inh -63.0 (no result: LASV entry inh)
CCN(CC)CCCN(C(=O)c1ccco1)c1nc(-c2ccc(C)cc2)cs1	Vaccinia mCherry inconclusive, LASV entry inh inconclusive, Marburg entry inh 8.9µM, HCMV inh inconclusive
c1ccc2c(c1)[nH]c1cnccc12	none
COc1ccccc1/C=C\C=N\n1c(-c2ccc(Cl)cc2)n[nH]c1=S	LASV entry inh 10µM, HCMV inh inconclusive
O=C(Nc1ccc(S(=O)(=O)N2CCCCC2)cc1)C1CC(=O)N(Cc2ccccc2)C1 (stereo not given)	none
COc1ccc2c(c1O)-c1c(OC)c(OC)cc3c1[C@@H](C2)N(C)CC3	none (no result: LASV entry inh, Marburg entry inh, HCMV inh)
Cc1nnc(SCC(=O)NCc2ccc(N(C)C)cc2)c2nn(-c3ccccc3)c(C)c12	none (no result: Marburg entry inh)
Cc1ccc(Cn2ccnc2SCC(=O)NC2CCCC2)cc1	none
O=C(c1ccc2c(c1)N(Cc1ccccc1)C(=O)c1ccccc1S2(=O)=O)N1CCN(c2ccccn2)CC1	LASV entry inh inconclusive, Marburg entry inh 3.55µM
CCOC(=O)C1CSCCS(=O)(=O)N1Cc1ccc(C)cc1 (stereo not given)	none (no result: Vaccinia mCherry, LASV entry inh, Vaccinia Venus, FMDV antiviral, Marburg entry inh)
Cc1cccc(CSc2nnc(N)n2-c2ccccc2)c1	none (no result: Vaccinia mCherry, Vaccinia Venus)
Cn1cc(/C=C/c2cc[n+](C)cc2)c2cc(F)ccc21	LASV entry inh inconclusive, FMDV antiviral inconclusive, Marburg entry inh inconclusive (no result: HCMV inh)
C[C@@H]1CN([C@H](C)CO)C(=O)c2c(c3ccccc3n2C)-c2ccccc2CO[C@H]1CN(C)Cc1ccccc1	Vaccinia Venus inconclusive (no result: LASV entry inh, Marburg entry inh)
CN1CCC(=C2c3ccccc3C=Cc3ccccc32)CC1	LASV entry inh 8.2µM, FMDV antiviral inconclusive, Marburg entry inh 7.1µM
C=CC(=O)NC(NC(=O)C=C)c1ccccc1F	Vaccinia mCherry 7.9µM, Vaccinia Venus inconclusive

Compound activity deposited in PubChem by National Center for Advancing Translational Sciences (NCATS).
